# Experimental data taken from PubChem BioAssay (NCATS).
# Values joined by “and” are separate entries in the source; they are usually repeats but may differ in a detail not shown here. Identical values can stand only once. Inconclusive results are not listed. A call without a number means that no potency is given here. A number with no mark means an inactive call. Active and inactive are the calls of the source. The call rests on the fitted dose curve; in most records, active means well fitted inhibition curve with a large enough effect; inconclusive means small, poorly fitted or top-dose-only effect; inactive means flat fitted curve, though single readings scatter.
# Tests used:
# KB-3-1 = assay: Cytotoxic Profiling of Annotated Libraries Using Quantitative High-Throughput Screening (AID 1296008); details: Five cell lines viability, CellTiter-Glo ATP luminescence, 48-72 h; max response: active compounds read low; further: potency means the concentration at half of the fitted maximal effect
# Outline: (§1)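 Cytotoxicity was measured as CellTiter-Glo ATP luminescence, read after 10 min at room temperature. Compound treatment of the cells lasted 48 or 72 hr at 37 degrees Celsius in a qHTS format.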
# CRL-7250 [1] = assay: as above; details: Five cell lines viability, CellTiter-Glo ATP luminescence, 48-72 h; max response: active compounds read low
# Outline: as §1
# HEK293 = assay: as above; details: Five cell lines viability, CellTiter-Glo ATP luminescence, 48-72 h; max response: active compounds read low
# Outline: as §1
# HaCat = assay: as above; details: Five cell lines viability, CellTiter-Glo ATP luminescence, 48-72 h; max response: active compounds read low
# Outline: as §1
# NIH3T3 = assay: as above; details: Five cell lines viability, CellTiter-Glo ATP luminescence, 48-72 h; max response: active compounds read low
# Outline: as §1
# CRL-7250 [2] = assay: qHTS assay to identify novel small-molecules to repurpose for Merkel cell carcinoma treatment (AID 1296009); details: MCC and control cell lines, CellTiter-Glo viability, 72 h; at 44.8 µM (top of the series) unless noted
# Outline: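 72 hr, 37 degree celsius; NPC 8-pt / MIPE 11-pt dose response; compound pinned in DMSO; CellTiter-Glo, 10 min RT, luminescence; normalized to no-cell and DMSO controls.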
# TAB109 = assay: qHTS profiling for inhibitors of Plasmodium falciparum proliferation (AID 504749); further: potency means the concentration at half of the fitted maximal effect; details: P. falciparum in erythrocytes, SYBR Green DNA, 72 h; series mostly up to 28.7 µM
# Outline: (§2)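 Infected RBCs, 0.3% parasitemia/2.5% Hct final; cpd 72 h, 37 C, 5% CO2; lysis buffer with saponin/triton/SYBR Green I, o/n RT dark; FI 485/535; norm. to artemisinin (0.29 uM) and DMSO.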
# TAB113 = assay: as above; details: P. falciparum in erythrocytes, SYBR Green DNA, 72 h; series mostly up to 28.7 µM
# Outline: as §2
# TAB165 = assay: as above; details: P. falciparum in erythrocytes, SYBR Green DNA, 72 h; series mostly up to 28.7 µM
# Outline: as §2
# W2 = assay: as above; details: P. falciparum in erythrocytes, SYBR Green DNA, 72 h; series mostly up to 28.7 µM
# Outline: as §2
# Further: nearly all actives have a fitted effect of over 60% in size.
smiles,measurement,setting,value
CCNC1(c2cccs2)CCCCC1=O (stereo not given),max response,KB-3-1,-6.94%
COC1C(O)C(C)OC(OC2C(CO)O[C@@H](O[C@@H]3CC4CCC5C(CC[C@]6(C)[C@@H](C7=CC(=O)OC7)CC[C@]56O)[C@@]4(C)[C@H](O)C3)C(O)C2O)C1O (stereo not given in full),Potency,CRL-7250 [1],0.485 µM (active)
same,Potency,HEK293,0.432 µM (active)
same,Potency,HaCat,3.43 µM (active)
same,outcome,NIH3T3,inactive
COC1CC(OC2CCC3(C)C(=CCC4C3CCC3(C)C(C(C)OC5OC(COC6OC(CO)C(O)C(O)C6O)C(O)C(O)C5O)CCC43O)C2)OC(C)C1OC1OC(C)C(O)C(OC)C1O (stereo not given),max response,CRL-7250 [1],-7.32%
same,max response,HEK293,-6.75%
same,outcome,HaCat,inactive
same,outcome,NIH3T3,inactive
C[C@@]12C[C@@H](c3ccoc3)OC(=O)C1CC[C@]1(C)[C@H]2[C@H]2C=C[C@]1(O)C(=O)O2 (stereo not given in full),outcome,CRL-7250 [1],inactive
same,outcome,HEK293,inactive
same,max response,HaCat,-0.33%
same,outcome,NIH3T3,inactive
same,outcome,CRL-7250 [2],inactive
COc1ccccc1CN[C@H]1C2CCN(CC2)[C@H]1C(c1ccccc1)c1ccccc1,outcome,CRL-7250 [1],inactive
same,max response,HEK293,-17%
same,outcome,HaCat,inactive
same,outcome,NIH3T3,inactive
same,outcome,CRL-7250 [2],inactive
CN(C)[C@@H]1C(=O)C(C(N)=O)=C(O)[C@@]2(O)C(=O)C3=C(O)c4c(O)ccc(Cl)c4[C@@](C)(O)[C@H]3C[C@@H]12,max response,KB-3-1,2.99%
c1csc(C2(N3CCCCC3)CCCCC2)c1,Potency,TAB109,inactive
same,Potency,TAB113,inactive
same,Potency,TAB165,inactive
same,Potency,W2,9.53 µM (active)
same,max response,KB-3-1,5.46%
CNC1(c2ccccc2Cl)CCCCC1=O (stereo not given),Potency,TAB109,inactive
same,Potency,TAB113,inactive
same,Potency,TAB165,inactive
same,Potency,W2,4.78 µM (active)
same,max response,KB-3-1,3.79% and -7.59%
C=CCN1CC[C@]23c4c5ccc(O)c4O[C@H]2[C@@H](O)C=C[C@H]3[C@H]1C5,Potency,TAB109,inactive
same,Potency,TAB113,inactive
same,Potency,TAB165,inactive
same,Potency,W2,inactive
same,max response,KB-3-1,10.7%
